Bioassay records: PubChem BioAssay, several laboratories
CHT PAM: human CHT allosteric activation; AID 488977; B-score at 10 µM; 0.49% of 310,000 active; Q9GZV3; CHT-expressing cells, membrane potential dye, choline EC20; hits give high values; LV-AA mutant CHT in HEK293 cells;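 active = initial fluorescence not abnormally high and integrated response B-score, plate-corrected, over 3 SD above library mean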
Target sequence (Q9GZV3 whole entry, looked up): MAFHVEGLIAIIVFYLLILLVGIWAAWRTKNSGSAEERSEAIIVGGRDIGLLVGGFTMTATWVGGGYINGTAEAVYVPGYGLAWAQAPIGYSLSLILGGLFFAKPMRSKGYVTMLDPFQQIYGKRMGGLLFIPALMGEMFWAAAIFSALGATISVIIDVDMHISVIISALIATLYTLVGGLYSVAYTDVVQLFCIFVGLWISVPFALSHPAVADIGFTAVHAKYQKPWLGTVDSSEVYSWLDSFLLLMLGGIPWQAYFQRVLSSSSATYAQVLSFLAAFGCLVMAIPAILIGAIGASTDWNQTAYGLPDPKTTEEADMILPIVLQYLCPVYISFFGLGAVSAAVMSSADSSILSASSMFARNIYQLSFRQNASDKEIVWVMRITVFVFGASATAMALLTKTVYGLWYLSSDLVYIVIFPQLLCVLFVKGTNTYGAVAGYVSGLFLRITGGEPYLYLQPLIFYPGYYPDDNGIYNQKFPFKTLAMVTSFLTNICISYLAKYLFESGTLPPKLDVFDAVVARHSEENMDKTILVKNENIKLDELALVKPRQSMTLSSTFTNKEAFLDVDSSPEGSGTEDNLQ
CHT block: inhibits the human high affinity choline transporter. Q9GZV3. CHT-expressing cells, membrane potential dye, choline response; hits give low values. B-score at 10 µM. 0.86% of 310,000 active. AID 488975;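 active = B-score over 3 SD under the library average, and starting fluorescence ratio not unusually high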;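 also: choline stimulus applied at its EC90 after an EC20 pre-addition; B-score computed on integrated fluorescence ratio after choline addition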
ANO1 block: mouse TMEM16A channel inhibition, primary screen | Q8BHY3 | HEK293 TMEM16A/YFP iodide influx fluorescence, ionomycin | normalized B-score (activity score, 25-100; higher = stronger inhibition) at 10 µM | 1.2% of 310,000 active;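 active = ratio plate-corrected score three or more library SD toward inhibition, starting fluorescence score within five deviations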;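 also: score derived from kinetic fluorescence span divided by baseline fluorescence per well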
PKA-R2B activ: PKA-R2B complex activation; activation, % at 11.4 µM; PKA-R2B holoenzyme dissociation, Cy5-IP20 fluorescence polarization; R2B truncated from residue 108, S112A mutant; 0% DMSO only, 100% 113 µM cGMP; P22694+P31323; 0.079% of 340,000 active;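 active = activation above a cutoff set at the mean over all compounds plus 3 SD, cut at about 18% in these data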;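 also: higher means more holoenzyme dissociation and a rise in polarization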
ANO1 activ: activates or potentiates the mouse TMEM16A chloride channel; HEK293 TMEM16A/YFP-H148Q/I152L, iodide quench fluorescence; hits give low values; AID 623877; Q8BHY3; B-score at 10 µM; 0.3% of 340,000 active;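 active = fluorescence-ratio B-score plate-corrected deviation score at least 3 library SD below zero, with starting fluorescence score within 5 deviations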;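 also: channel opened by trigger with iodide after compound preincubation; score built on the fluorescence ratio of max minus min over baseline; more negative score means more quench and so TMEM16A activation or potentiation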
PKA-R1A activ: activates the PKA-R1A holoenzyme complex | PKA-R1A dissociation, Cy5-IP20 fluorescence polarization; scaled: DMSO 0%, 113 µM cGMP 100% | activation, % at 11.4 µM | P00514+P68181 | 0.083% of 340,000 active;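 active = percent activation above the mean of all tested compounds plus 3 SD, cut at about 19% in these data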;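 also: higher means more PKAc released from R1A so a rise in polarization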
CHT activ conf: confirmation of human choline transporter (CHT) activators; 91% of 2,500 active; activation, % at 10 µM; shares compounds with CHT PAM; CHT-expressing cells, membrane potential dye fluorescence (FDSS); % of choline EC20–EC90 response window; HEK293 expressing CHT LV-AA mutant; choline added at its EC20; AID 504833;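 active = primary screen active, with duplicate mean activation above negative control mean plus 3 SD, cut at about 11% in these data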
HEK293 MP dye: CHT activator counter-screen hit in parental HEK293 cells; shares compounds with CHT PAM; AID 623908; 62% of 2,500 active; ratio readout change at 10 µM, hits read low; membrane potential dye fluorescence (FDSS); measured after EC20 choline addition;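 active = duplicate-averaged ratio beyond 3 SD from buffer wells, up or down, though filed actives are nearly all decreases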
Numbers without * were called inactive. This is a sample that favours compounds with a hit; in the whole collection about 2.5% have one here.

How did N#CCCN(Cc1cccnc1)C(=S)NC(=O)c1ccccc1 do in these assays?
PKA-R2B activ: -10; ANO1 activ: inactive; PKA-R1A activ: -11

How did CCn1cc(C(=O)NCCCN(C)C)c(=O)c2cc(F)c(N3CCN(C)CC3)cc21 do in these assays?
CHT PAM: inactive; CHT block: inactive; ANO1 block: inactive; PKA-R2B activ: 4; ANO1 activ: inactive; PKA-R1A activ: 6; CHT activ conf: 30*; HEK293 MP dye: inactive

What do the screens show for `CCN(CC)CCn1c(=N)n(CC(O)COc2ccccc2)c2ccccc21` (configuration not stated)?
CHT PAM: 7.3*; CHT block: inactive; ANO1 block: inactive; PKA-R2B activ: 3; ANO1 activ: inactive; PKA-R1A activ: -9; CHT activ conf: 21*; HEK293 MP dye: inactive

What do the screens show for `CCCCn1c2c(c(=N)c3c1CCC3)CCC2`?
CHT PAM: 7.4*; CHT block: inactive; ANO1 block: inactive; PKA-R2B activ: -5; ANO1 activ: inactive; PKA-R1A activ: -7; CHT activ conf: 35*; HEK293 MP dye: -52*

What do the screens show for `CCCC1NC(=O)c2cccnc2-n2c1nc1cc(C)cc(C)c1c2=O` (configuration not stated)?
PKA-R2B activ: -13; PKA-R1A activ: 3

What do the screens show for `CC(C)C1=CC2=CCC3C(C)(C(=O)O)CCCC3(C)C2CC1` (configuration not stated) (tested in a mixture with another compound)?
CHT PAM: inactive; CHT block: inactive; ANO1 block: inactive

Results for N=c1c2c3c(sc2ncn1CCN1CCOCC1)CCCCC3 ?
CHT PAM: inactive; CHT block: inactive; ANO1 block: inactive; PKA-R2B activ: 4; ANO1 activ: inactive; PKA-R1A activ: -1; CHT activ conf: 69*; HEK293 MP dye: -32*

How did CC(=O)c1ccc(NC(=O)c2ccn(C(=O)OCC(C)C)n2)cc1 do in these assays?
CHT PAM: inactive; CHT block: inactive; ANO1 block: inactive; PKA-R2B activ: -1; ANO1 activ: inactive; PKA-R1A activ: -6; CHT activ conf: 18*; HEK293 MP dye: -36*

Results for Cc1cc(SCC(=O)N2c3ccccc3NC(=O)CC2C)nc2ccccc12 (configuration not stated) ?
PKA-R2B activ: 0; PKA-R1A activ: -9

Results for COc1ccc(C2CC(=O)Nc3n[nH]c(-c4ccccc4)c32)cc1OC (configuration not stated) ?
CHT PAM: inactive; CHT block: inactive; ANO1 block: inactive; PKA-R2B activ: -10; ANO1 activ: inactive; PKA-R1A activ: -3

Results for C/C(=N\NC(=O)c1nnn(-c2nonc2N)c1CN1CCCCC1)c1ccccc1O ?
CHT PAM: inactive; CHT block: inactive; ANO1 block: inactive; PKA-R2B activ: 8; ANO1 activ: inactive; PKA-R1A activ: -1

Results for CCOC(=O)c1nnn(-c2nonc2N)c1CN1CCCCCC1 ?
CHT PAM: inactive; CHT block: inactive; ANO1 block: inactive; PKA-R2B activ: -2; ANO1 activ: inactive; PKA-R1A activ: -4

Results for Cc1ccn2c(NC3CCCC3)c(-c3ccncc3)nc2c1 ?
CHT PAM: 7.2*; CHT block: inactive; ANO1 block: inactive; PKA-R2B activ: 4; ANO1 activ: inactive; PKA-R1A activ: 4; CHT activ conf: 47*; HEK293 MP dye: -63*

Results for N=C(N)c1ccc(N=Nc2c(O)ccc3c2[nH]c2ccccc23)cc1 ?
PKA-R2B activ: -19; ANO1 activ: inactive; PKA-R1A activ: 5

Results for Cc1ccc(-c2nc3ncccn3c2NC2CCCCC2)o1 ?
CHT PAM: inactive; CHT block: inactive; ANO1 block: inactive; PKA-R2B activ: 8; ANO1 activ: inactive; PKA-R1A activ: -8; CHT activ conf: 36*; HEK293 MP dye: inactive

What do the screens show for `OCCN1CCN(c2ncnc3ccc(Br)cc23)CC1`?
CHT PAM: 13*; CHT block: inactive; ANO1 block: inactive; PKA-R2B activ: 0; ANO1 activ: inactive; PKA-R1A activ: 0; CHT activ conf: 38*; HEK293 MP dye: -30*

Results for COc1ccc(N2CCN(c3oc(COc4ccc(Cl)cc4Cl)nc3C#N)CC2)cc1 ?
CHT PAM: 9.5*; CHT block: inactive; ANO1 block: inactive; PKA-R2B activ: 3; ANO1 activ: inactive; PKA-R1A activ: -10; CHT activ conf: 27*; HEK293 MP dye: inactive

What do the screens show for `CN1CCN(NC(=O)NC2CCCCC2)CC1`?
CHT PAM: inactive; CHT block: inactive; ANO1 block: inactive; PKA-R2B activ: 2; ANO1 activ: inactive; PKA-R1A activ: 11

How did CC(CN1CCCC1)OC(=O)c1ccccc1Cl (configuration not stated) do in these assays?
CHT PAM: inactive; CHT block: inactive; ANO1 block: inactive; PKA-R2B activ: -9; ANO1 activ: inactive; PKA-R1A activ: -9

How did N#C[C@H]1C2OC2c2ccccc2N1C(=O)c1ccccc1 (some centres not stated) do in these assays?
CHT PAM: inactive; CHT block: inactive; ANO1 block: inactive; PKA-R2B activ: 3; ANO1 activ: inactive; PKA-R1A activ: 1

How did Clc1ccc(-c2c[n+]3c(n2-c2ccccc2)SCC3)cc1 do in these assays?
CHT PAM: inactive; CHT block: inactive; ANO1 block: inactive; PKA-R2B activ: -2; ANO1 activ: inactive; PKA-R1A activ: 6; CHT activ conf: 43*; HEK293 MP dye: -28*

How did COC(=O)CNC(c1ccccc1)c1cc(Br)ccc1NC(=O)CNC(=O)OCc1ccccc1 (configuration not stated) do in these assays?
CHT PAM: 6.3*; CHT block: inactive; ANO1 block: inactive; PKA-R2B activ: -3; ANO1 activ: inactive; PKA-R1A activ: -10; CHT activ conf: 47*; HEK293 MP dye: inactive
